Assay in all cases: DAPPL (digital affinity profiling via proximity ligation, sequencing); 10 mM Tris-HCl pH 7.5, 50 mM NaCl, 1 mM DTT, 4% glycerol, room temperature, 30 min; GST-TFs on glutathione beads, 16-mer random dsDNA library, 0.1% formaldehyde crosslink after washing; high values mean tight binding
Common to all, as to settings: protein: recombinant; tags: N-terminal GST; dsDNA, one strand shown

One experiment concerns the target T1, FLI1 (Homo sapiens, UniProt Q01543 1-452).
T1 sequence: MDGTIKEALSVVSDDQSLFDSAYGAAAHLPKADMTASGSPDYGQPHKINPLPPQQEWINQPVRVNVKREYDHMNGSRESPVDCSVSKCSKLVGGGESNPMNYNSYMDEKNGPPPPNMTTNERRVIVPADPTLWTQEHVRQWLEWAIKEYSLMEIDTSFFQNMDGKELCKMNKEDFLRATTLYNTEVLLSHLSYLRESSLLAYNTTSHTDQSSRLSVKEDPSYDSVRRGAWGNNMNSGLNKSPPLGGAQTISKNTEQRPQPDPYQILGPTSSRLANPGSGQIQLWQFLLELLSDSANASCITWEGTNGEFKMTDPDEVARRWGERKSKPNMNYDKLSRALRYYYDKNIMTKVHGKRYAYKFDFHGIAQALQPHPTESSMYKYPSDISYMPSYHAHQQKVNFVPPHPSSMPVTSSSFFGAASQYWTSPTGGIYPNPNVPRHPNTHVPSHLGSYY
In short, it runs like this:
(§1)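 Beads coated with glutathione captured GST-fused human transcription factors that had been expressed in yeast, and the factors were then given DNA barcodes and pooled with a tag-only sample. The pools were incubated with 200 nmole of a random double-stranded 16-mer DNA library in Tris/NaCl/DTT/glycerol buffer for 30 min at room temperature, washed, crosslinked with 0.1% formaldehyde and proximity-ligated with BsaI/T4 ligase at 37 °C for 1 h. PCR amplification and Illumina NextSeq500 sequencing came last. Binding signal is each hexamer's read frequency for a factor divided by its frequency for the tag-only sample.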

The target in the next experiment is T2, ELK1 (Homo sapiens, UniProt P19419 1-428).
T2 sequence: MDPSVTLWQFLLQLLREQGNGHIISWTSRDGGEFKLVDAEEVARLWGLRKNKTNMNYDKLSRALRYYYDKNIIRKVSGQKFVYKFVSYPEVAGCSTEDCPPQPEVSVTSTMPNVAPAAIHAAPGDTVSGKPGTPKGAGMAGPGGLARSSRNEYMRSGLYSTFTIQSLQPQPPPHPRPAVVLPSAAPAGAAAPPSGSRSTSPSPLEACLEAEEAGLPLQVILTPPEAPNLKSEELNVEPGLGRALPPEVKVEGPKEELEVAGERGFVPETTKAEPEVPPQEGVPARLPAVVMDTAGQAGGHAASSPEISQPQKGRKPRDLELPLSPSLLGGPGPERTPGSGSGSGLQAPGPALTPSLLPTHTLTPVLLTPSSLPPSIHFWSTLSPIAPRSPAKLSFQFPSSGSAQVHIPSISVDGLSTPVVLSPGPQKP
In short, it runs like this: as §1

The target of another experiment is T3, GABPA (Homo sapiens, UniProt Q06546 1-454).
T3 sequence: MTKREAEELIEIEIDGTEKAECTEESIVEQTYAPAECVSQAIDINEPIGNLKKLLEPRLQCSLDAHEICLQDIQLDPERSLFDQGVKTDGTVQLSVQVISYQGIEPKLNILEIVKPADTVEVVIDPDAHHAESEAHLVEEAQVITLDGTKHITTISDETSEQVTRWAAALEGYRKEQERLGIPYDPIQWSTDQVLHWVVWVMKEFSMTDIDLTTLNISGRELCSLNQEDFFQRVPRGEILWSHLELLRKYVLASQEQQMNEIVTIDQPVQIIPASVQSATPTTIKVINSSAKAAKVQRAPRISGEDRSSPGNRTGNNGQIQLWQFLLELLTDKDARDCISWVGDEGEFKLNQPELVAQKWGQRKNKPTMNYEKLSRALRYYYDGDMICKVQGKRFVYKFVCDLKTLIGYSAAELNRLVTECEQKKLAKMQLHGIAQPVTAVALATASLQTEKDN
In short, it runs like this:
as §1

A further experiment has as its target T4, ERG (Homo sapiens, UniProt P11308 1-479).
T4 sequence: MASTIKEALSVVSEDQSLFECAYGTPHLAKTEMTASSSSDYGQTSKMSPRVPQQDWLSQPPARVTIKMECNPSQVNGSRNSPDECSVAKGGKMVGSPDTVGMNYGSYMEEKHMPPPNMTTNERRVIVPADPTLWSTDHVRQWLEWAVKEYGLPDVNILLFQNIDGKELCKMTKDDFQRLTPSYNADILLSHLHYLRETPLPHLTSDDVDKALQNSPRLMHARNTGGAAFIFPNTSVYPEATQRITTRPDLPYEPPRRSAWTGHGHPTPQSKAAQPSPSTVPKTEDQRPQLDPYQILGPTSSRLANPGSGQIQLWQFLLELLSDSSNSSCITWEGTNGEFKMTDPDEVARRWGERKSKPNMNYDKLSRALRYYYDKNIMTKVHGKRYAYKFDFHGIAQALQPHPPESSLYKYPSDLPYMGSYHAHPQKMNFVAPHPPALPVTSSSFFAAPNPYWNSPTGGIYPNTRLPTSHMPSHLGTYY
In short, it runs like this: as §1

The next experiment deals with ELF1 (Homo sapiens, UniProt P32519 1-619). An outline of the steps: as §1
A further experiment deals with T5, EHF (Homo sapiens, UniProt Q9NZC4 1-300).
T5 sequence: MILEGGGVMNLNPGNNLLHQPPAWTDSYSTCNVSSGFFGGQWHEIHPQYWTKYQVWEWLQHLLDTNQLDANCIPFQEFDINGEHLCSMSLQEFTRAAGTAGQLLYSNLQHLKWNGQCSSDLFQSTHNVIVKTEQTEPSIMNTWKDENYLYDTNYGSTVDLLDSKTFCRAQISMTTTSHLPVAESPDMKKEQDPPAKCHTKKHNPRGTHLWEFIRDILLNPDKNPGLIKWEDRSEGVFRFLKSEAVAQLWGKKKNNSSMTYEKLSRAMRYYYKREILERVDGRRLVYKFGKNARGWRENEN
An outline of the steps:
as §1

The target of another experiment is SPI1 (Homo sapiens, UniProt P17947 1-270). An outline of the steps:
as §1

The target in a further experiment is SPIB (Homo sapiens, UniProt Q01892 1-262). An outline of the steps: as §1
The next experiment deals with T6, ELK3 (Homo sapiens, UniProt P41970 1-407).
T6 sequence: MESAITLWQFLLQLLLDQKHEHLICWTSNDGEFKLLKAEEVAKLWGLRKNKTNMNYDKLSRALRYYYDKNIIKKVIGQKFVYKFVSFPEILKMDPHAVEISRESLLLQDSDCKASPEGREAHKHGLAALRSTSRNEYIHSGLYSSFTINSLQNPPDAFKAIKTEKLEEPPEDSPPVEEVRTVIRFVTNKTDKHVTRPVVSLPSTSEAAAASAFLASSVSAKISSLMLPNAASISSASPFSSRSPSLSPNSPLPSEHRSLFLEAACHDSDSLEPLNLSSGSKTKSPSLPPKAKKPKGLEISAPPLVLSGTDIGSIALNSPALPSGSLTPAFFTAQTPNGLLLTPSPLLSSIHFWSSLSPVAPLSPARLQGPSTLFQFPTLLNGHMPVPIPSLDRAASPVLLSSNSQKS
An outline of the steps: as §1

Chain of ELF1 (P32519 whole entry): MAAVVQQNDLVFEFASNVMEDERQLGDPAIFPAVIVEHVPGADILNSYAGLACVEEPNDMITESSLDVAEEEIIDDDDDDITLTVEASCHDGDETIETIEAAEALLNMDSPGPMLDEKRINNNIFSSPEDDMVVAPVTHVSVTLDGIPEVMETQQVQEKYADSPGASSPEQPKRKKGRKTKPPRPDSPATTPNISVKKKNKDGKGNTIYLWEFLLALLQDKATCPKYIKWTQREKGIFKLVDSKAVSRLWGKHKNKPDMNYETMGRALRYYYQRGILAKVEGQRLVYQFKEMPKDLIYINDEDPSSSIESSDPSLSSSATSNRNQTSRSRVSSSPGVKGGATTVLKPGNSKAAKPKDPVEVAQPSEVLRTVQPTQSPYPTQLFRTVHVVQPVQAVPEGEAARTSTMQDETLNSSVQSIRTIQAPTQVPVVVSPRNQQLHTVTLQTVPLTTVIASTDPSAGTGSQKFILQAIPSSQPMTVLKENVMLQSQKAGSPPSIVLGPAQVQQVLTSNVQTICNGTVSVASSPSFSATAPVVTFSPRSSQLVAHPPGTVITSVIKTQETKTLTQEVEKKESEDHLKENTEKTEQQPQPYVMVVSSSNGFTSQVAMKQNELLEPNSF
Chain of SPIB (Q01892 whole entry): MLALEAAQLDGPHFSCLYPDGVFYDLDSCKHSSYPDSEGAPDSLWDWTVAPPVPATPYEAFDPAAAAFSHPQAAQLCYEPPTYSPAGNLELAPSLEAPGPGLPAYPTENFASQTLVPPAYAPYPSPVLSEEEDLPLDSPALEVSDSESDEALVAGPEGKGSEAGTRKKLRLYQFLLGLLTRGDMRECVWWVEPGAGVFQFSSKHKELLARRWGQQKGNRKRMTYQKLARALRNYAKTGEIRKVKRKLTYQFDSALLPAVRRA

On to ACATCC, for which the binding signal with FLI1 was 2.58 fold enrichment (6-mer frequency, TF over GST control); with ELK1, 2.73 fold enrichment (6-mer frequency, TF over GST control); with GABPA it was 2.39 fold enrichment (6-mer frequency, TF over GST control); in the experiment with ERG it was 3.08 fold enrichment (6-mer frequency, TF over GST control); with ELF1, 2.35 fold enrichment (6-mer frequency, TF over GST control); in the experiment with EHF it was 2.7 fold enrichment (6-mer frequency, TF over GST control). Further, the binding signal is 2.5 fold enrichment (6-mer frequency, TF over GST control) with SPI1; 2.69 fold enrichment (6-mer frequency, TF over GST control) in the experiment with SPIB; 2.98 fold enrichment (6-mer frequency, TF over GST control) with ELK3.
With AACTCT, the binding signal in the experiment with FLI1 was 1.32 fold enrichment (6-mer frequency, TF over GST control); with ELK1 it was 1.37 fold enrichment (6-mer frequency, TF over GST control); with GABPA it was 1.31 fold enrichment (6-mer frequency, TF over GST control); with ERG, 1.33 fold enrichment (6-mer frequency, TF over GST control); with ELF1, 1.5 fold enrichment (6-mer frequency, TF over GST control); with EHF it was 1.33 fold enrichment (6-mer frequency, TF over GST control). Further, the binding signal with SPI1 is 1.28 fold enrichment (6-mer frequency, TF over GST control); with SPIB, 1.28 fold enrichment (6-mer frequency, TF over GST control); in the experiment with ELK3 it was 1.26 fold enrichment (6-mer frequency, TF over GST control).
On to CTTCCA, for which the binding signal in the experiment with FLI1 was 1.5 fold enrichment (6-mer frequency, TF over GST control); in the experiment with ELK1, 1.42 fold enrichment (6-mer frequency, TF over GST control); with GABPA it was 1.34 fold enrichment (6-mer frequency, TF over GST control); in the experiment with ERG, 1.47 fold enrichment (6-mer frequency, TF over GST control); in the experiment with ELF1, 1.39 fold enrichment (6-mer frequency, TF over GST control); with EHF, 1.53 fold enrichment (6-mer frequency, TF over GST control). In addition, the binding signal in the experiment with SPI1 is 1.44 fold enrichment (6-mer frequency, TF over GST control); with SPIB, 1.51 fold enrichment (6-mer frequency, TF over GST control); with ELK3 it was 1.58 fold enrichment (6-mer frequency, TF over GST control).
Take AATGTC: the binding signal in the experiment with FLI1 was 1.16 fold enrichment (6-mer frequency, TF over GST control); with ELK1 it was 1.21 fold enrichment (6-mer frequency, TF over GST control); with GABPA, 1.23 fold enrichment (6-mer frequency, TF over GST control); with ERG, 1.27 fold enrichment (6-mer frequency, TF over GST control); in the experiment with ELF1, 1.22 fold enrichment (6-mer frequency, TF over GST control); with EHF it was 1.29 fold enrichment (6-mer frequency, TF over GST control). The binding signal in the experiment with SPI1 is 1.23 fold enrichment (6-mer frequency, TF over GST control); with SPIB, 1.25 fold enrichment (6-mer frequency, TF over GST control); in the experiment with ELK3 it was 1.23 fold enrichment (6-mer frequency, TF over GST control).
Turning to TTAGGG, the binding signal is 1.03 fold enrichment (6-mer frequency, TF over GST control) with FLI1; 1.14 fold enrichment (6-mer frequency, TF over GST control) with ELK1; 1.13 fold enrichment (6-mer frequency, TF over GST control) with GABPA; 1.15 fold enrichment (6-mer frequency, TF over GST control) with ERG; 1.11 fold enrichment (6-mer frequency, TF over GST control) in the experiment with ELF1; 1.13 fold enrichment (6-mer frequency, TF over GST control) in the experiment with EHF. In addition, the binding signal with SPI1 is 1.25 fold enrichment (6-mer frequency, TF over GST control); with SPIB, 1.17 fold enrichment (6-mer frequency, TF over GST control); with ELK3 it was 1.07 fold enrichment (6-mer frequency, TF over GST control).
ATTTAC: the binding signal with FLI1 is 1.22 fold enrichment (6-mer frequency, TF over GST control); with ELK1, 1.29 fold enrichment (6-mer frequency, TF over GST control); with GABPA it was 1.23 fold enrichment (6-mer frequency, TF over GST control); with ERG, 1.27 fold enrichment (6-mer frequency, TF over GST control); with ELF1 it was 1.28 fold enrichment (6-mer frequency, TF over GST control); with EHF, 1.33 fold enrichment (6-mer frequency, TF over GST control). Besides, the binding signal in the experiment with SPI1 was 1.28 fold enrichment (6-mer frequency, TF over GST control); in the experiment with SPIB it was 1.23 fold enrichment (6-mer frequency, TF over GST control); in the experiment with ELK3, 1.21 fold enrichment (6-mer frequency, TF over GST control).
In the case of TTGTTA, the binding signal in the experiment with FLI1 is 1.32 fold enrichment (6-mer frequency, TF over GST control); with ELK1, 1.34 fold enrichment (6-mer frequency, TF over GST control); with GABPA, 1.32 fold enrichment (6-mer frequency, TF over GST control); in the experiment with ERG it was 1.33 fold enrichment (6-mer frequency, TF over GST control); with ELF1 it was 1.29 fold enrichment (6-mer frequency, TF over GST control); with EHF, 1.36 fold enrichment (6-mer frequency, TF over GST control). Also, the binding signal in the experiment with SPI1 was 1.26 fold enrichment (6-mer frequency, TF over GST control); with SPIB, 1.33 fold enrichment (6-mer frequency, TF over GST control); with ELK3 it was 1.47 fold enrichment (6-mer frequency, TF over GST control).
On to CGTATA, for which the binding signal with FLI1 is 1.12 fold enrichment (6-mer frequency, TF over GST control); with ELK1 it was 1.23 fold enrichment (6-mer frequency, TF over GST control); in the experiment with GABPA, 1.17 fold enrichment (6-mer frequency, TF over GST control); with ERG it was 1.11 fold enrichment (6-mer frequency, TF over GST control); with ELF1, 1.11 fold enrichment (6-mer frequency, TF over GST control); in the experiment with EHF, 1.09 fold enrichment (6-mer frequency, TF over GST control). The binding signal with SPI1 is 1.13 fold enrichment (6-mer frequency, TF over GST control); with SPIB it was 1.25 fold enrichment (6-mer frequency, TF over GST control); with ELK3 it was 1.16 fold enrichment (6-mer frequency, TF over GST control).
